In article PMC10954555:

Each substance was assayed against Protein lin-37 homolog (UniProt Q96GY3) (assay: cross-linking mass spectrometry; other).
Chain of Protein lin-37 homolog (Q96GY3 whole entry): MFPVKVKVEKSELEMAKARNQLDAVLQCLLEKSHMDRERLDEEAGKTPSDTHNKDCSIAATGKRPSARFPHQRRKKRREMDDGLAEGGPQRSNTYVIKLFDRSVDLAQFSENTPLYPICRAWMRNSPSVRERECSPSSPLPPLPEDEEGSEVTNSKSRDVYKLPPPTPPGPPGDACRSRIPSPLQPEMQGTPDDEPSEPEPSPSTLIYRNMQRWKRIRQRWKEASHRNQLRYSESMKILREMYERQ

Listed as a hit, yes:
Protein lin-54 homolog, Q6MZP7
Protein lin-52 homolog, Q52LA3
Protein lin-9 homolog, Q5TKA1

The substances below were run against Transcriptional repressor p66-beta (UniProt Q8WXI9) (assay: other; cross-linking mass spectrometry; other).
Chain of Transcriptional repressor p66-beta (Q8WXI9 whole entry): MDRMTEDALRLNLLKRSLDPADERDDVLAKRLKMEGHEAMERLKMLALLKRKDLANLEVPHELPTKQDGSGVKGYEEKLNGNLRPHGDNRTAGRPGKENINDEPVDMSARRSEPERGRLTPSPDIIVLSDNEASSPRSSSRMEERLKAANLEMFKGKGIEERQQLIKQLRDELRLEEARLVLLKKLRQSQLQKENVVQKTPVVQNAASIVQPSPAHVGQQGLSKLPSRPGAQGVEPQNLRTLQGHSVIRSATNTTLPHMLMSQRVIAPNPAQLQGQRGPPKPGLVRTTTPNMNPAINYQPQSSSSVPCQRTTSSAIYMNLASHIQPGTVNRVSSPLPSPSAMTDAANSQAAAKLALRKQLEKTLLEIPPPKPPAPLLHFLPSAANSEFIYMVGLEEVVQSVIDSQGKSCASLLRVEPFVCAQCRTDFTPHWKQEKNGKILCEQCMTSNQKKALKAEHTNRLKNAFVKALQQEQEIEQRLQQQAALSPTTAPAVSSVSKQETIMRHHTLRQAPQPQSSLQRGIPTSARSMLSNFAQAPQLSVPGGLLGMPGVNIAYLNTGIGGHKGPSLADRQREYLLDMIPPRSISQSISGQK

Listed as a hit, yes:
Metastasis-associated protein MTA2, O94776
ATP-dependent chromatin remodeler CHD4, Q14839
Transcriptional repressor p66-alpha, Q86YP4
